Records with an inconclusive call do not appear. The source made the active and inactive calls. The call rests on the fitted dose curve; in most records, active means well fitted inhibition curve with a large enough effect; inconclusive means small, poorly fitted or top-dose-only effect; inactive means no such curve, though single readings can be large or run the other way.
assay: qHTS for Inhibitors of the Aldehyde Dehydrogenase Family (ALDH1A2, ALDH1A3, ALDH2, ALDH3A1) (AID 2061307); settings: ALDH inhibition qHTS; series mostly up to 50.3 µM; activity change, negative = inhibition: at the top concentration; further: nearly all actives have a fitted effect of over 50% in size; on Potency: test system not described further here
On the % scale 0 is the no-effect control and ±100 the full control effect; potency means the concentration at half of the fitted maximal effect.

Compound | activity change, negative = inhibition | Potency
O=C(CSc1nc2ccccc2c(=O)[nH]1)Nc1nc(-c2ccc(Br)cc2)cs1 | -14.1% (inactive) | 
COc1cc2nc(N3CCN(C)CC3)nc(N)c2cc1OC | 0.956% (inactive) | 
O=C1C(=O)N(Cc2ccccc2)c2ccccc21 |  | 1790 nM (active)
O=C(c1cc(-c2ccccc2Cl)nc2ccccc12)N1CCN(c2ccccc2O)CC1 | -26.1% (inactive) | 
Cc1ccccc1CN1CCN(Cc2ccc3ccccc3n2)CC1CCO (centres undefined) |  | 3180 nM (active)
COc1ccc(-c2cc(C(=O)Nc3ccc(C(N)=O)cc3F)sc2C)cc1 | 0% [at 34.4 µM] (inactive) | 
O=C(Nc1ccc(C(=O)N2CCCC2)cc1)c1cccc(Cl)c1 | -64.8% [at 34.4 µM] (inactive) | 
COc1ccc(-n2nc(C(=O)Nc3ccc(Cl)cn3)c3c4ccccc4n(C)c3c2=O)cc1 | -27.2% [at 34.4 µM] (inactive) | 
OCC1CCN(c2ccc3cc(Br)ccc3n2)CC1 |  | 8910 nM (active)
O=C(Nc1cccc(S(=O)(=O)N2CCOCC2)c1)c1cc(-c2cccnc2)nc2ccccc12 | -53.6% (inactive) | 
O=C(CSc1nnc(-c2ccccn2)o1)Nc1ccc2c(c1)OCCO2 |  | 11300 nM (active)
COc1cc(O)c(C(CC(=O)N2CC(C)CC(C)C2)c2ccc(C(N)=O)cc2)c(OC)c1 (centres undefined) |  | 282 nM (active)
Cc1cc(SCc2sc(-c3ccc(F)cc3)nc2C)ccc1OCC(=O)O | -28.6% (inactive) | 
O=C(Nc1nc2ccc(Cl)cc2s1)c1cc(=O)c2ccccc2o1 | -34.5% [at 34.4 µM] (inactive) | 
CN(C)C(C(=O)N1CCN(c2ccc(C#N)cc2)CC1)c1ccccc1F (centres undefined) | 2.22% [at 34.4 µM] (inactive) | 
N#Cc1nc(-c2ccc(F)cc2)oc1N1CCN(C(=O)c2ccccc2F)CC1 | -11.8% (inactive) | 
COc1ccc(-n2ccc(C(=O)NC(C)(C)C)n2)cc1 | -40.6% [at 34.4 µM] (inactive) | 
COC(=O)c1ccc(CNc2ncnc3ccccc23)cc1 |  | 708 nM (active)
O=C(Nc1nnc(Cc2ccccc2)s1)c1ccc(F)c(F)c1 | -13.5% [at 34.4 µM] (inactive) | 
Cn1nc(-c2ccccc2)cc1C(=O)N[C@H](Cc1ccc2ccccc2c1)C(=O)O | -16% (inactive) | 
NS(=O)(=O)c1ccc(Cc2cn(-c3nc(C(=O)O)cs3)c3cc(C(=O)N4CCOCC4)ccc23)cc1 | -3.7% (inactive) | 
CN1CCN(CC(=O)N2c3ccc(S(=O)(=O)NCCNC(=O)OC(C)(C)C)cc3C(=O)Nc3cccnc32)CC1 | -20.5% (inactive) | 
Cc1cnc(CNc2nc(-c3ccccc3Cl)nc3ccccc23)cn1 | -8.33% (inactive) | 
O=S(=O)(Nc1ccccc1F)c1cccc(NC(=S)NCCN2CCOCC2)c1 | -5.69% (inactive) | 
